Assay results published in PubChem BioAssay.

Experiment: probe aNOTCH3 binding on compound microarray – biochemical, small-molecule microarray, 635/667 nm fluorescence, primary screen (AID 1120);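 also: probe is a biotin-tagged antibody raised against NOTCH3 rather than NOTCH3 protein; score merges spot fluorescence near 667 nm with spot signal to noise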
Settings: higher = more signal
With `CC1CC/C=C\[C@H]2OC34C=CCN(C(C)(C)C)C(=O)[C@H]3N(CCCCCCO)C(=O)[C@@H]4C2C(=O)O1` (stereo not given in full) the composite z-score was -0.295. Compound `C[C@@]1([C@@H](NC(=O)c2ccccc2)c2ccc(-c3ccccc3)cc2)C[C@H]1C1CCCCC1` has a composite z-score of 0.106. With `COCCCNC(=O)[C@@]1(Cc2ccccc2N=[N+]=[N-])N=C(c2ccc(OCCCO)cc2)O[C@H]1c1ccccc1N=[N+]=[N-]` the composite z-score was 0.386. Compound `CCN(CC)c1ccc(N2CC=CC34O[C@@H]5/C=C\CCCOC(=O)C5[C@H]3C(=O)N(CCO)[C@@H]4C2=O)cc1` (stereo not given in full) has a composite z-score of -0.299. `CC(C)(C)OC(=O)CC[C@]12N=C(c3ccc(OCCCO)cc3)O[C@H]1c1ccccc1N(CCS(=O)(=O)c1ccccc1)C2=O` gave a composite z-score of 0.21. In the case of `CN1C(=O)C2C=CC(C(O)c3cccs3)N(Nc3ccccc3)C2C1=O` (stereo not given), the composite z-score is reported as 0.0873. With `O=C1O[C@H](c2ccccc2)[C@H](c2ccccc2)N2[C@H]1[C@@H](C(=O)O)[C@]1(C(=O)Nc3ccc(C#CC4=CCCCC4)cc31)[C@H]2c1ccccc1OCCO` the composite z-score was 0.806. For `COc1cc(OC)c(C(O)C2C=CC3C(=O)NC(=O)C3N2Nc2ccc(Cl)cc2Cl)cc1Br` (stereo not given), the composite z-score was 0.282. Work on `C=CC[C@]1(C(=O)NCCCOC)N=C(c2ccc(OCCCO)cc2)O[C@H]1c1ccccc1N=[N+]=[N-]` yielded a composite z-score of 0.205. Compound `Cc1ccc(S[C@]2(C(=O)NCCN3CCOCC3)CC(=O)N(Cc3ccccc3Cl)[C@@H]2c2ccc(CO)cc2)cc1` has a composite z-score of -0.0362. In the case of `Cc1ccc(S[C@]2(C(=O)NCC(C)C)CC(=O)N(Cc3cc(C(F)(F)F)cc(C(F)(F)F)c3)[C@@H]2c2ccc(CO)cc2I)cc1`, the composite z-score is reported as -0.188. For `CC(C)[C@@H](CO)NC(=O)[C@H]1[C@@H](c2ccccc2)N(c2ccccc2)O[C@@H]1C`, the composite z-score was -0.0573. `C=CCOC(=O)[C@@H]1[C@H]2C(=O)O[C@H](c3ccccc3)[C@H](c3ccccc3)N2[C@H](c2ccc(OCCOC(=O)[C@@H]3C[C@@H]4C(=O)N[C@@H](CCCCN(C)C)C(=O)N4[C@@H]3c3ccc(O)cc3)cc2)[C@@]12C(=O)Nc1ccc(I)cc12` showed a composite z-score of 0.0738. Work on `COCCOC(=O)N1C(=O)[C@@]2(c3cc(C#CC4=CCCCC4)ccc31)[C@H](C(=O)Nc1nc3ccccc3s1)[C@H]1C(=O)O[C@H](c3ccccc3)[C@H](c3ccccc3)N1[C@@H]2c1ccccc1OCCO` yielded a composite z-score of 0.757. In the case of `CC(C)N1C(=O)[C@@]2(Cc3ccccc31)c1ccccc1C(=O)N(C1CCCCC1)[C@H]2c1ccc(CO)cc1`, the composite z-score is reported as 0.0196. `O=C1O[C@H](c2ccccc2)[C@H](c2ccccc2)N2[C@H]1[C@@H](C(=O)O)[C@]1(C(=O)Nc3ccc(C#CCCO)cc31)[C@H]2c1ccc(O)cc1` showed a composite z-score of -0.0014. `C=CC[C@@]1(C(=O)NCc2ccccc2)N=C(c2ccc(OCCCO)cc2)O[C@@H]1c1ccccc1N=[N+]=[N-]` gave a composite z-score of 0.355. `COc1ccc(CCN2C(=O)[C@@]3(c4ccc([N+](=O)[O-])cc4)CC(=O)N(C4CCCCC4)[C@@H]3c3ccc(CO)cc32)cc1` gave a composite z-score of -0.0598. `C=CCOC(=O)[C@@H]1[C@H]2C(=O)O[C@H](c3ccccc3)[C@H](c3ccccc3)N2[C@H](c2ccc(OCCOC(=O)[C@@H]3C[C@@H]4C(=O)N[C@@H](CCCC[N+](C)(C)C)C(=O)N4[C@@H]3c3cccc(OCCO)c3)cc2)[C@@]12C(=O)Nc1ccc(I)cc12` gave a composite z-score of 0.0257. `O=C1[C@H]2C=C(Br)[C@H](C[C@@H]2OCCCCO)[C@@]12CO2` showed a composite z-score of -0.0918. `O=C(NCc1ccccc1)[C@@]1(Cc2ccccc2)N=C(c2ccc(OCCCO)cc2)O[C@H]1c1ccccc1` showed a composite z-score of 0.261. `CCc1oc(CC[C@@H](CO)NC(=O)NCCn2cc(C3(O)CCCCC3)nn2)c(C(=O)OC)c1C(=O)OC` gave a composite z-score of 0.232. Compound `C=C(/C(=C/C[C@@H](OC(C)=O)c1ccc(OCCO)cc1)c1cnc2ccccc2c1)C(C)C` has a composite z-score of -0.0362. `COC(=O)[C@@]1(Cc2ccc(F)cc2)[C@H]2c3cc(C(=O)N(C)C)n(Cc4ccc(S(C)(=O)=O)cc4)c3C[C@H]2CN1C(=O)c1ccccc1` gave a composite z-score of -0.142. Work on `O=C(NCc1ccc(F)cc1)[C@H]1C[C@H]2C(=O)N[C@@H](Cc3ccccc3)C(=O)N2[C@H]1c1ccc(O)cc1` yielded a composite z-score of -0.323. For `C=CC[C@@]1(C(=O)N(C)C)N=C(c2ccc(OCCCO)cc2)O[C@@H]1c1ccccc1N=[N+]=[N-]`, the composite z-score was 0.37. `C=C(COC)/C(=C/C[C@@H](OC(C)=O)c1ccc(OCCO)cc1)c1cc(C(=O)OC)ccc1OC` gave a composite z-score of 0.0873. `Cc1ccc(C(C)CC(O)C2C=CC3C(=O)N(C)C(=O)C3N2NC(=O)OC(C)(C)C)o1` (stereo not given) showed a composite z-score of 0.18. In the case of `CC(C)C[C@@H]1NC(=O)[C@H]2C[C@@H](C(=O)NCCCCCCN(C)C)[C@@H](c3ccc(O)cc3)N2C1=O`, the composite z-score is reported as 0.0293. In the case of `CN(C)CCCCCCNC(=O)[C@@H]1C[C@@H]2C(=O)N[C@@H](CCCCN)C(=O)N2[C@@H]1c1cccc(OCCO)c1`, the composite z-score is reported as 1.79. In the case of `[N-]=[N+]=NCc1ccccc1[C@H]1OC(c2ccc(OCCCO)cc2)=N[C@@]1(Cc1ccccc1)C(=O)NCc1ccccc1`, the composite z-score is reported as 0.0884. `CCOC(=O)C[C@H]1[C@H](OC(=O)c2cc3ccccc3oc2=O)[C@@H](NC(=O)C2CCCCC2)c2cc(OCCCO)ccc2N1C(=O)c1ccccc1` gave a composite z-score of 0.281. For `[N-]=[N+]=NCc1ccccc1C[C@]1(C(=O)NCC(O)CO)N=C(c2ccc(OCCCO)cc2)O[C@H]1c1ccccc1` (stereo not given in full), the composite z-score was 0.062. For `CO[C@H]1O[C@H](CO)[C@@H](OC(=O)Nc2ccc(Br)cc2)[C@H](OC(=O)c2cc3ccccc3[nH]2)[C@H]1OC(=O)c1cc2ccccc2[nH]1`, the composite z-score was -0.04. Work on `CC(CO)N1C(=O)[C@@H]2C3C(=O)OCCC/C=C\[C@H]3OC23C=CCN(c2ccc4ccccc4c2)C(=O)[C@@H]13` (stereo not given in full) yielded a composite z-score of -0.219.
